Sampled rows, rich in hits. Any-hit rate of the full collection: about 3.8%.
PrP UTR inh = suppresses PrP 5' UTR mRNA reporter expression. cell-based PrP 5' UTR mRNA reporter, plate reader. inhibition, % (no concentration beside the values). actives 0.35% (n = 340,000). AID 488862; in the data active = inhibition above about 52%; also: 0 = median of the neutral control wells
Mtb hypoxia rep = reduces hypoxia-regulated biosensor signal in M. tuberculosis; M. tuberculosis hypoxia-regulated fluorescent reporter, fluorescence; fluorescence inhibition, % (no concentration beside the values); actives 0.1% (n = 300,000); in the data active = fluorescence inhibition mostly above about 23%, no sharp cut-off; inactive = mostly below about 17%
PrPC surface inh = reduces human prion protein on the cell surface; cell surface PrPC, TR-FRET read-out; P04156; AID 720596; actives 0.43% (n = 370,000); inhibition, % at 13.8 µM; in the data active = inhibition above about 24%; also: 0% = median of the test wells and 100% = reference compound wells
Yp Topo-I inh = inhibitors of Yersinia pestis topoisomerase I; activity, % at 10 µM; AID 504884; actives 0.064% (n = 360,000); Y. pestis Topo-I cleavage product accumulation, plate reader; in the data active = activity above about 50%, passing the limit was not always enough
FBA Mtb inh = inhibitors of M. tuberculosis fructose-bisphosphate aldolase; inhibition, % at 1 µM; purified M. tuberculosis FBA, fluorescence read-out; actives 2.3% (n = 360,000); P9WQA3;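 also: 0% = vehicle and 100% = reference inhibitor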
Target sequence (P9WQA3 whole entry, looked up): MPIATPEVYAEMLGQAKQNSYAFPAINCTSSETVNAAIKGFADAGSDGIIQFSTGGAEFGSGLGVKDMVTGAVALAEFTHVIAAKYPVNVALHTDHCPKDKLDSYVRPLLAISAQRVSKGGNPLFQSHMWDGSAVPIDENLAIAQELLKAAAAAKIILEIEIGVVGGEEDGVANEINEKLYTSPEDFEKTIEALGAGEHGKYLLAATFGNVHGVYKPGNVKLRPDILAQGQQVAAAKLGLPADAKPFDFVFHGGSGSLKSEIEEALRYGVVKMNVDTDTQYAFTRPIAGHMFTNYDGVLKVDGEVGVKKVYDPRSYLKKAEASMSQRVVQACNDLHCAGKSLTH
GDH-TPI counter-1 = GDH-TPI coupled enzyme inhibition counter-screen. GDH-TPI coupled enzyme counterscreen, NADH absorbance. inhibition, % at 4.8 µM. actives 1.2% (n = 360,000); in the data active = inhibition above about 30%;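 also: 0% = DMSO wells and 100% = wells lacking the enzyme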
Mtb FBA inh conf = Mtb FBA inhibition, confirmed | shares compounds with FBA Mtb inh | actives 78% (n = 5,600) | inhibition, % at 1 µM | purified M. tuberculosis FBA, fluorescence read-out | AID 651616;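 also: 0% = vehicle wells and 100% = reference inhibitor wells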
GDH-TPI counter-2 = inhibits GDH-TPI coupling enzymes, flagging Mtb FBA hits; shares compounds with FBA Mtb inh; GDH-TPI coupled enzyme counterscreen, fluorescence; inhibition, % at 1 µM; actives 81% (n = 5,600); in the data active = inhibition above about 10%
GDH-TPI DR = inhibits GDH-TPI coupling enzymes in dose response | shares compounds with FBA Mtb inh | GDH-TPI coupled enzyme assay, fluorescence, artifact counterscreen | IC50, µM | actives 79% (n = 170) | AID 652145; call rule not given here
* hit, by the source's call; · = not tested or not shown; + = active, no number. Rule as the data show it, unless noted: active = inhibition above about 27%; inactive = the rest.

SMILES | PrP UTR inh | Mtb hypoxia rep | PrPC surface inh | Yp Topo-I inh | FBA Mtb inh | GDH-TPI counter-1 | Mtb FBA inh conf | GDH-TPI counter-2 | others
CCN1C(=O)NC(c2ccc(Br)cc2)C(C(C)=O)=C1C (stereo unspecified) | · | 5.9 | · | · | · | · | · | ·
CCCc1cc(=O)oc2cc(C)cc(OCC(=O)NC(Cc3ccc(Cl)cc3)C(=O)O)c12 (stereo unspecified) | -7.3 | · | -1.9 | 5.5 | 70.2* | 4.9 | 2.8 | -0.1
O=C(CCC1CCCC1)NC(Cc1ccc(O)cc1)C(=O)O (stereo unspecified) | · | 14.3 | · | · | · | · | · | ·
COc1cccc(C2CC=C(C(=O)O)C(c3cccc(Cl)c3)N2S(=O)(=O)c2ccc(C)cc2)c1 (stereo unspecified) | · | 3.6 | · | · | · | · | · | ·
Cc1cc(OCC(=O)NCc2ccncc2)c2c3c(c(=O)oc2c1)CCC3 | -11.9 | 6.3 | -3.0 | 1.5 | 25.8 | 1.5 | · | ·
CN1CCN(CCCNC(=O)c2ccc(/C=C3\Sc4ccccc4N(Cc4ccc(F)cc4)C3=O)cc2)CC1 | -0.4 | -6.7 | -21.2 | -2.0 | 9.2 | 0.5 | · | ·
NC(=O)c1nsc(C(=O)N(c2cccc(F)c2)C(C(=O)NCC2CCCO2)c2cccs2)c1N (stereo unspecified) | -17.4 | -1.3 | 10.5 | 6.4 | 33.8* | 7.0 | 86.2* | 76.1*
CCOC(=O)c1c(-c2ccccc2Cl)cn2ccccc12 | -32.8 | -2.2 | 1.3 | 16.6 | 61.2* | 12.4 | 73.7* | 68.0*
CCOC(=O)C1C2COc3ccccc3C2N2C(=O)CN(Cc3ccc(C)cc3)C(=O)[C@@]12C (stereo partly specified) | · | 1.0 | · | · | · | · | · | ·
CCS(=O)(=O)Nc1ccccc1C(N)=O | -10.1 | 16.7 | -3.5 | 1.5 | 43.8* | -3.2 | 14.4 | -0.3 | GDH-TPI DR=4.35*
CCN1C(=O)c2cccc3c(S(=O)(=O)N(C(C)=O)c4ccc(OC(C)=O)cc4)ccc1c23 | -20.0 | 9.8 | -14.0 | 22.0 | 53.0* | 11.8 | + | +
O=C(N/C(=C\c1cccnc1)c1nc2ccccc2[nH]1)c1cccc(Br)c1 | -2.9 | -0.6 | -6.6 | -6.0 | -0.6 | 21.5 | · | ·
O=C(/C=C/c1ccc(Cl)c(C(F)(F)F)c1)N1CCN(c2ccccn2)CC1 | -17.6 | 9.5 | 5.4 | 9.2 | 93.3* | 5.0 | 143.1* | 129.5*
COc1c(C)cc(C(O)c2ncc(-c3ccccc3C(F)(F)F)[nH]2)cc1C (stereo unspecified) | · | · | -2.4 | 5.4 | -2.8 | 0.9 | · | ·
COc1cc(C=NNC(=O)CNC(=O)c2ccncc2)ccc1OC(C)=O | · | 12.5 | · | · | · | · | · | ·
COc1ccc(-n2nc3ccc(N)cc3n2)cc1 | · | · | -5.2 | -13.3 | 56.1* | 15.9 | 53.9* | 40.9*
c1coc(C2Nc3ccccc3-c3nc4ccccc4n32)c1 (stereo unspecified) | -14.3 | 5.2 | 10.8 | -4.1 | 101.3* | -2.0 | 153.0* | 120.1*
CCN(CC)c1ccc(C=NNC(=O)c2ccccn2)cc1 | · | 4.9 | · | · | · | · | · | ·
COc1cccc(N(CC(=O)NN=C(C)c2cccs2)S(C)(=O)=O)c1 | · | 15.4 | · | · | · | · | · | ·
NCCCCC1CNC(=S)N1CCc1cc(C(F)(F)F)cc(C(F)(F)F)c1 (stereo unspecified) | · | 3.3 | · | · | · | · | · | ·
Cc1c(Br)c(=O)oc2c(Br)c(O)ccc12 | -0.8 | -1.9 | 2.3 | 0.5 | 35.9* | -6.1 | 42.7* | 28.1*
O=C(NCc1cccc(Cl)c1)c1cccc(S(=O)(=O)N2CCCC2)c1 | -27.4 | -4.0 | 10.2 | 12.0 | 1.1 | 6.2 | · | ·
Cc1nn(C)cc1C=NNC(=O)Cn1nccc1C | · | 2.6 | · | · | · | · | · | ·
COc1ccc(C2C=CCN(C(=O)c3ccccc3)C(Cc3ccccc3)C(=O)N2Cc2ccc(F)cc2)cc1 (stereo unspecified) | · | 2.3 | · | · | · | · | · | ·
CCN(CC)CCNC(=O)c1ccccc1N | -1.8 | 4.7 | -8.5 | -4.8 | 59.9* | -4.5 | 140.2* | 121.1*
SMILES | PrP UTR inh | Mtb hypoxia rep | PrPC surface inh | Yp Topo-I inh | FBA Mtb inh | GDH-TPI counter-1 | Mtb FBA inh conf | GDH-TPI counter-2 | others
COCCCNc1nc(SCc2ccccc2)nc2sc3c(c12)CCC3 | -2.5 | 10.4 | 4.4 | -3.7 | 33.8* | 18.3 | 96.9* | 77.7*
COc1ccc(C(C)=NO)cc1OC | · | 5.1 | · | · | · | · | · | ·
COc1cc2[nH]c(=O)c(C(=O)NCCCN3CCOCC3)c(O)c2cc1OC | -16.6 | · | 5.9 | -1.6 | 38.6* | 14.4 | 28.9* | 17.6*
Cc1ccc(-n2c(-c3ccccc3)cc(C=NNC(=O)CC#N)c2-c2ccccc2)cc1 | · | -2.0 | · | · | · | · | · | ·
Cc1c(C(=O)Nc2ccc(Cl)cc2)c2ccccn2c1CCc1ccncc1 | -29.1 | -6.2 | 0.2 | -0.8 | 31.6* | 7.7 | 11.9 | 0.9 | GDH-TPI DR=0.974*
Cc1cc(C)c2cc(C#N)c(N3CCCN(C(=S)NCCCN(C)C)CC3)nc2c1 | -0.4 | -1.5 | 2.5 | -16.0 | 7.4 | 7.3 | · | ·
CCN(CC)c1ccc(/C=N/NC(=S)NC)c(O)c1 | -16.1 | · | 2.1 | -6.3 | 4.6 | 26.2 | · | ·
COc1cc(N=Nc2ccc3ccccc3c2)ccc1O | -90.9 | -3.5 | -9.4 | -3.8 | -5.8 | 13.8 | · | ·
COCCNC(=O)c1cc2c(-c3ccc(Cl)cc3)nn(C)c2s1 | -4.9 | · | -7.0 | 5.8 | 79.0* | 5.3 | 69.3* | 53.8*
CC(=O)N(CC(=O)Nc1nn(-c2ccccc2)nc1C(N)=O)Cc1ccccc1 | -29.0 | 1.8 | 0.2 | 3.1 | 42.6* | 1.8 | 1.3 | -2.9
Cc1ccc(-c2cc(C(=O)NCCN3CCOCC3)c3ccccc3n2)o1 | -8.4 | -0.4 | -4.3 | 5.9 | 42.8* | 22.7 | 119.7* | 89.5*
CN1CCN(Cc2c(O)ccc3c(-c4ccccc4)cc(=O)oc23)CC1 | -9.0 | 12.8 | -9.3 | 6.2 | 3.2 | 10.6 | · | ·
Cc1cc(=O)oc2cc(OCC(=O)N3CCCC3)ccc12 | -13.2 | 1.6 | -5.8 | -1.4 | 40.7* | 1.6 | 13.1 | 5.3 | GDH-TPI DR=5.29*
Cc1nn(-c2ccccc2)c2sc(C(=O)OC3CCOC3=O)cc12 (stereo unspecified) | -15.3 | 1.2 | 5.2 | 0.8 | 56.0* | 3.2 | 30.9* | 20.2*
Cc1ccccc1NC(=O)CNC(=O)c1ccc(C(F)(F)F)cc1 | -6.6 | 11.0 | 2.1 | 2.8 | -0.4 | 7.4 | · | ·
O=C(C[n+]1ccccc1)NN=Cc1ccccc1F | · | 11.5 | · | · | · | · | · | ·
CC(=O)NN=C(C)c1cccc(NC(=O)c2cccs2)c1 | · | 2.8 | · | · | · | · | · | ·
Cc1c(-c2cc(C(=O)O)c3ccccc3n2)cnn1C | -10.8 | 1.7 | -0.7 | 9.3 | 97.2* | 5.0 | 135.7* | 112.7*
Cc1ccc(C=NN2CCN(Cc3cccc4ccccc34)CC2)o1 | · | 0.2 | · | · | · | · | · | ·
O=C(CCC1CCCN(C(=O)C2=CCCC2)C1)N1CCN(c2ccccn2)CC1 (stereo unspecified) | -4.1 | -1.3 | -1.7 | 4.8 | 40.8* | 5.4 | 0.6 | -2.9
CN(C)Cc1c(O)ccc2[nH]cnc12 | -14.8 | · | -2.1 | 1.6 | -2.6 | -3.9 | · | ·
